Drawing on paper PMC7862700, “An all-to-all approach to the identification of sequence-specific readers for epigenetic DNA modifications on cytosine”, this text covers binding signal for one sequence.

Common to all, as to test: DAPPL (digital affinity profiling via proximity ligation, sequencing); 10 mM Tris-HCl pH 7.5, 50 mM NaCl, 1 mM DTT, 4% glycerol, room temperature, 30 min; GST-TFs on glutathione beads, 16-mer random dsDNA library, 0.1% formaldehyde crosslink after washing; high values mean tight binding
The target in one assay is T1, FEV (Homo sapiens, UniProt Q99581 1-238).
T1 sequence: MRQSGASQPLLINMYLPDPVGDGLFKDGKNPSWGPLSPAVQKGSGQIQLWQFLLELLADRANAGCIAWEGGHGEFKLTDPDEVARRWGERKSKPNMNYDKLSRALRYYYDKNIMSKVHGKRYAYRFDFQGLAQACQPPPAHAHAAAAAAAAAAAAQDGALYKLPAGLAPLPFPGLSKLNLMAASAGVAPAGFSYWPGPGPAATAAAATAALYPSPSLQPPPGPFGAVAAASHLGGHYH
Particulars: protein: recombinant; tags: N-terminal GST; dsDNA, one strand shown. An outline of the steps:
(§1)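 Human transcription factors carrying a GST fusion were produced in yeast, bound to glutathione beads, tagged with DNA barcodes and pooled together with a tag-only sample. Each pool was held with 200 nmole of a random double-stranded 16-mer DNA library in Tris/NaCl/DTT/glycerol buffer for 30 min at room temperature, then washed, crosslinked in 0.1% formaldehyde, proximity-ligated with BsaI/T4 ligase (1 h, 37 °C), PCR-amplified and sequenced on an Illumina NextSeq500. Binding signal is the read frequency of each hexamer for a given factor divided by its frequency in the tag-only sample.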

The next assay concerns the target ETV5 (Homo sapiens, UniProt P41161 1-510). The following applies: protein: recombinant; tags: N-terminal GST; dsDNA, one strand shown. The method in brief: as §1
The target of the next assay is HSF1 (Homo sapiens, UniProt Q00613 1-529). The following applies: protein: recombinant; tags: N-terminal GST; chain copies: 3; dsDNA, one strand shown. An outline of the steps: as §1
HSF1, sequence (Q00613 whole entry): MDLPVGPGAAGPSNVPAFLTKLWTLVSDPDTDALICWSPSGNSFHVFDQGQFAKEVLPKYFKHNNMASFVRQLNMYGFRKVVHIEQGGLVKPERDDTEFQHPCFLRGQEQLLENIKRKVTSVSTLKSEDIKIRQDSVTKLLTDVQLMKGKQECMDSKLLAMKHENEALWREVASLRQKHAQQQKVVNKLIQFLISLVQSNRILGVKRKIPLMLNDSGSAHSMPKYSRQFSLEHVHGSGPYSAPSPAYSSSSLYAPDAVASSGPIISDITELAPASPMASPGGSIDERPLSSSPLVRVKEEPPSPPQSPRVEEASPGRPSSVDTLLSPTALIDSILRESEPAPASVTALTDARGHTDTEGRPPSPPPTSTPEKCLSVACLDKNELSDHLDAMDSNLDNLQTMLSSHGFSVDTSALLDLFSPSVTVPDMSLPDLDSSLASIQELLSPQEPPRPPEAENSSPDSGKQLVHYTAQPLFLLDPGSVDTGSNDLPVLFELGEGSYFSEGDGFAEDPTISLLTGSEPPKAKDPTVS
The target of another assay is T2, SPIC (Homo sapiens, UniProt Q8N5J4 1-248).
T2 sequence: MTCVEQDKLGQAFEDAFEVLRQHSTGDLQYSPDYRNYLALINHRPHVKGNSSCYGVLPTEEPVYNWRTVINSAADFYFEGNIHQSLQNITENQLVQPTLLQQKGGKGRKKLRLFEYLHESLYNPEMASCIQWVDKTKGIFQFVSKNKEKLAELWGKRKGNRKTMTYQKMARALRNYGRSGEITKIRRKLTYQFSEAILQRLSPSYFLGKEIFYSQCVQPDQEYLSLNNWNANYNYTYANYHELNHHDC
Particulars: protein: recombinant; tags: N-terminal GST; dsDNA, one strand shown. An outline of the steps: as §1

The target of another assay is ELF4 (Homo sapiens, UniProt Q99607 1-663). Particulars: protein: recombinant; tags: N-terminal GST; dsDNA, one strand shown. An outline of the steps:
as §1

In a further assay the target is T3, ELK4 (Homo sapiens, UniProt P28324-2 1-405).
T3 sequence: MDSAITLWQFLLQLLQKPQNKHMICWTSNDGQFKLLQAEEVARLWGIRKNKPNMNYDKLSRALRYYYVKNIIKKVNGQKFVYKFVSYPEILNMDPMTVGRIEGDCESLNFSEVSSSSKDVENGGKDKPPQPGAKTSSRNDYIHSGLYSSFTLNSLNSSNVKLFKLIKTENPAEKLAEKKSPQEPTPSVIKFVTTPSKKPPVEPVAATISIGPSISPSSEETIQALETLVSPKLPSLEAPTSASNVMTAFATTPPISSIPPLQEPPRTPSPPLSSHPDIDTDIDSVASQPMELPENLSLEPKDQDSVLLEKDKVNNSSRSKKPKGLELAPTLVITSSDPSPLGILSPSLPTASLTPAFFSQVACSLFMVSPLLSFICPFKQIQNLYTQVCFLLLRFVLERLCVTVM
Particulars: protein: recombinant; tags: N-terminal GST; dsDNA, one strand shown. The method in brief: as §1

The next assay deals with T4, ETV2 (Homo sapiens, UniProt O00321 1-342).
T4 sequence: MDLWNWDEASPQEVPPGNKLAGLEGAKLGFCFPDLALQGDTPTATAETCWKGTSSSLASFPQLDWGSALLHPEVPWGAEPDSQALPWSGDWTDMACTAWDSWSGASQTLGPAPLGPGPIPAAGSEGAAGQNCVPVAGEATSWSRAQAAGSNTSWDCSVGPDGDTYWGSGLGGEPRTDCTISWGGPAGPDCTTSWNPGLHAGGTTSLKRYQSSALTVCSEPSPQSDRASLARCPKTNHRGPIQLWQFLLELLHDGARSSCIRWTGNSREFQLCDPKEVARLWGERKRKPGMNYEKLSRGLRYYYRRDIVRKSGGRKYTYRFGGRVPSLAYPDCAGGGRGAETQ
Particulars: protein: recombinant; tags: N-terminal GST; dsDNA, one strand shown. The method in brief:
as §1

A further assay deals with T5, ELF3 (Homo sapiens, UniProt P78545 1-371).
T5 sequence: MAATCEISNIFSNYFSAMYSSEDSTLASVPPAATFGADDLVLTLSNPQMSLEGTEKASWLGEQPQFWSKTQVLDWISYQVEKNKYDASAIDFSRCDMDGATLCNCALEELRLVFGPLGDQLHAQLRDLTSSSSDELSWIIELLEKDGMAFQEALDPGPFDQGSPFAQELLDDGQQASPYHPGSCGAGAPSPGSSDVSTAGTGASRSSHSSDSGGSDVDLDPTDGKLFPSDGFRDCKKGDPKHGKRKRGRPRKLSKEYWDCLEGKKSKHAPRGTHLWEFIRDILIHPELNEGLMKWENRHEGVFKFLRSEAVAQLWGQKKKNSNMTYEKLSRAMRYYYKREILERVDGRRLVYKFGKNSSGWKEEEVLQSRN
Particulars: protein: recombinant; tags: N-terminal GST; dsDNA, one strand shown. An outline of the steps:
as §1

The target in another assay is CRX (Homo sapiens, UniProt O43186 1-299). The following applies: protein: recombinant; tags: N-terminal GST; dsDNA, one strand shown. The method in brief:
as §1

In a further assay the target is ETV1 (Homo sapiens, UniProt P50549 1-477). Particulars: protein: recombinant; tags: N-terminal GST; dsDNA, one strand shown. The method in brief:
as §1

For a further assay, the target named is T6, ERF (Homo sapiens, UniProt P50548 1-548).
T6 sequence: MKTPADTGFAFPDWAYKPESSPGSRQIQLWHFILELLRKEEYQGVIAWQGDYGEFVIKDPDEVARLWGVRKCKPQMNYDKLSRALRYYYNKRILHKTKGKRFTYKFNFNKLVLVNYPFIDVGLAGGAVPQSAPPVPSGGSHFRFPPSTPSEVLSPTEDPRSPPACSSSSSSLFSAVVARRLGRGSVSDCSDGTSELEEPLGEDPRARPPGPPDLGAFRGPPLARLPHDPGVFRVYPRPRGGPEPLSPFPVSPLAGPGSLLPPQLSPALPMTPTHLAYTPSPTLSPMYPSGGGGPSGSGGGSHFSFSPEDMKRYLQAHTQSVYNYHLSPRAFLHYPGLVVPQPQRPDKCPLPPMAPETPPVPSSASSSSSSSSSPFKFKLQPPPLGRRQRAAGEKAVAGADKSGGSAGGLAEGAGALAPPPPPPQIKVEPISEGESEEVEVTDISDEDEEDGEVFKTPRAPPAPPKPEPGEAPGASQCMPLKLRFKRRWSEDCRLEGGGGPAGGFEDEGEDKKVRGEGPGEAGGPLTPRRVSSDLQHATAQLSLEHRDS
Particulars: protein: recombinant; tags: N-terminal GST; dsDNA, one strand shown. An outline of the steps: as §1

The next assay has as its target T7, ETV3L (Homo sapiens, UniProt Q6ZN32 1-361).
T7 sequence: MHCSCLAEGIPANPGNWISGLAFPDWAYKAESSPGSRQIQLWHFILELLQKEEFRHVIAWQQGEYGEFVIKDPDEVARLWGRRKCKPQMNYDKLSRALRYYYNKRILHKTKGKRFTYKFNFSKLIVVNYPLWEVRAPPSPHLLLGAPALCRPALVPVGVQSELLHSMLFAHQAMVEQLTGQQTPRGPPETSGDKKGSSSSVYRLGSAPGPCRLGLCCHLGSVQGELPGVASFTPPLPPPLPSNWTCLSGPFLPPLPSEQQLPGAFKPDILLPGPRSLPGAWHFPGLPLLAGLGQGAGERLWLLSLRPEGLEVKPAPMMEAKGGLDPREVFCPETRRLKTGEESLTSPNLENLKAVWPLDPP
The following applies: protein: recombinant; tags: N-terminal GST; dsDNA, one strand shown. The method in brief: as §1

The target of another assay is T8, ETS2 (Homo sapiens, UniProt P15036 1-469).
T8 sequence: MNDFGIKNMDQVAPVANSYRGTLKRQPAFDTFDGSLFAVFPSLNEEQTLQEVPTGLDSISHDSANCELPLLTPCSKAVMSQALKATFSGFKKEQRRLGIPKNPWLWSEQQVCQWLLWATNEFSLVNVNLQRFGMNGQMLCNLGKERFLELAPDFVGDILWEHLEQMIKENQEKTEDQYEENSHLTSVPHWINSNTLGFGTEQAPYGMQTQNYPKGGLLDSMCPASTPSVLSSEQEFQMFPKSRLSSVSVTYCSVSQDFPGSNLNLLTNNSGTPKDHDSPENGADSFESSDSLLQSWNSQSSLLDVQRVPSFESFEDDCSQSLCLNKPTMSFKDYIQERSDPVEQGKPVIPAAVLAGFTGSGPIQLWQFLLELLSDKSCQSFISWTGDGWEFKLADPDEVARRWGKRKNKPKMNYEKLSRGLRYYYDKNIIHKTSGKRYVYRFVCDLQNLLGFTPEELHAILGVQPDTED
The following applies: protein: recombinant; tags: N-terminal GST; dsDNA, one strand shown. An outline of the steps:
as §1

A further assay has as its target T9, SPDEF (Homo sapiens, UniProt O95238 1-335).
T9 sequence: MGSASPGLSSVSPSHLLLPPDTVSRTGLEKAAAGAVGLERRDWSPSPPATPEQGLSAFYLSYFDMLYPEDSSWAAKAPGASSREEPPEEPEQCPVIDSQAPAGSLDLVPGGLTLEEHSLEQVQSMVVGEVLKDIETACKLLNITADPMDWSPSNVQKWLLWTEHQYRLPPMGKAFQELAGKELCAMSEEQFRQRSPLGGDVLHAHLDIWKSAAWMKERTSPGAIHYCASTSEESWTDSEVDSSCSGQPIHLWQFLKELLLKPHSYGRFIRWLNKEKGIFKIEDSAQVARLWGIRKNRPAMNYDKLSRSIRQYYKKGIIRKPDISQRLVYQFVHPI
The following applies: protein: recombinant; tags: N-terminal GST; dsDNA, one strand shown. The method in brief: as §1

The next assay has as its target T10, ETV7 (Homo sapiens, UniProt Q9Y603 1-341).
T10 sequence: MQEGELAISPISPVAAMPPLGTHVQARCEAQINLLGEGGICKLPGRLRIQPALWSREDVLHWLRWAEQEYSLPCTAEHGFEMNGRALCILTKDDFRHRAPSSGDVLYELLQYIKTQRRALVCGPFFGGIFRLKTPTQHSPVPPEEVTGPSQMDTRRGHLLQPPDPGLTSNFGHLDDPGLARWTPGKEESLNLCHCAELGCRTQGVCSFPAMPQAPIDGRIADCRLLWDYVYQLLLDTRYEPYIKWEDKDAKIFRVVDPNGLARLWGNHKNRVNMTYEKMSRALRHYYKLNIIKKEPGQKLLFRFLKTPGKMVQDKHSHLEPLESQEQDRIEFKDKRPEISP
The following applies: protein: recombinant; tags: N-terminal GST; dsDNA, one strand shown. An outline of the steps: as §1

The next assay deals with T11, ELF5 (Homo sapiens, UniProt Q9UKW6-2 1-255).
T11 sequence: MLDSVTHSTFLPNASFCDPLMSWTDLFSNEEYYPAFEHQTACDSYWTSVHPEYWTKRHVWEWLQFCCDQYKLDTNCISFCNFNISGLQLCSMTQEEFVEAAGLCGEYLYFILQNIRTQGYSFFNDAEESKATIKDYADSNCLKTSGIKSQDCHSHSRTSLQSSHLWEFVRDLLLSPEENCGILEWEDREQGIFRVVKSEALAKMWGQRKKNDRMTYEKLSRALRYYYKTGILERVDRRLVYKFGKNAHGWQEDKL
The following applies: protein: recombinant; tags: N-terminal GST; dsDNA, one strand shown. An outline of the steps:
as §1

A further assay deals with T12, ETV3 (Homo sapiens, UniProt P41162-2 1-143).
T12 sequence: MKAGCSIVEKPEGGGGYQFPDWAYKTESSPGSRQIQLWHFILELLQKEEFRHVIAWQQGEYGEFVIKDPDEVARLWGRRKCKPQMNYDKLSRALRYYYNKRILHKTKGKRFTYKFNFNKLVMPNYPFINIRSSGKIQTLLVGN
The following applies: protein: recombinant; tags: N-terminal GST; dsDNA, one strand shown. An outline of the steps: as §1

A further assay addresses ETV6 (Homo sapiens, UniProt P41212 1-452). The following applies: protein: recombinant; tags: N-terminal GST; dsDNA, one strand shown. An outline of the steps:
as §1

ETV5, sequence (P41161 whole entry): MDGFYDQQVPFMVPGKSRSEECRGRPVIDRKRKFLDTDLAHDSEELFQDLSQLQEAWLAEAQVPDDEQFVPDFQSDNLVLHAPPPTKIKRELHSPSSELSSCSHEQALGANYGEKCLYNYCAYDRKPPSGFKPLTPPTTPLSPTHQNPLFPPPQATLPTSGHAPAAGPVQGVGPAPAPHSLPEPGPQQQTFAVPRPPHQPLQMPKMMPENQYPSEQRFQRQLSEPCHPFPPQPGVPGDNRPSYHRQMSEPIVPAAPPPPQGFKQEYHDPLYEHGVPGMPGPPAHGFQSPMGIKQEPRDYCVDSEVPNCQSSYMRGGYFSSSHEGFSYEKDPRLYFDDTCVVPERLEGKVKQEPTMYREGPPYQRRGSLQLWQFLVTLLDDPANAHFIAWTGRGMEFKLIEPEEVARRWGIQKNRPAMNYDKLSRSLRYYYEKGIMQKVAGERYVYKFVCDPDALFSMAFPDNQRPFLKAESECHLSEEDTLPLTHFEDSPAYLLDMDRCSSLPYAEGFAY
ELF4, sequence (Q99607 whole entry): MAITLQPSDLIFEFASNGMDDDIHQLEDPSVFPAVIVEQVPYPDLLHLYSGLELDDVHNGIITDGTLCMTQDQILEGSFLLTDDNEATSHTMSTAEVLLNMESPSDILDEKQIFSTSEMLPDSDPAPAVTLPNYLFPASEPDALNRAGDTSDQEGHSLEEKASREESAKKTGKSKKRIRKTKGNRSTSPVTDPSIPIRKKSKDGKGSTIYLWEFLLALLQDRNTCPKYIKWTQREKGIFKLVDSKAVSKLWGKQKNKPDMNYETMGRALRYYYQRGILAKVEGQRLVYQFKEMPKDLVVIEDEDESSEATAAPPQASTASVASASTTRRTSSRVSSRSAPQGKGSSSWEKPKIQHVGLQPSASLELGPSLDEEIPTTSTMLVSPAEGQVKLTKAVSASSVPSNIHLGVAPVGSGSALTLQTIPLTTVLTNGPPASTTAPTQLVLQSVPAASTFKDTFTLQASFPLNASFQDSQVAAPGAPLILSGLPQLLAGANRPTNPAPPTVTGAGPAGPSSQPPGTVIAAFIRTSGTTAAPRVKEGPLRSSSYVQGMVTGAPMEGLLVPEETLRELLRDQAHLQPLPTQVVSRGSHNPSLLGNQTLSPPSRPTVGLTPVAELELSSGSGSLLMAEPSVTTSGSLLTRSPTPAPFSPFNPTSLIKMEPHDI
CRX, sequence (O43186 whole entry): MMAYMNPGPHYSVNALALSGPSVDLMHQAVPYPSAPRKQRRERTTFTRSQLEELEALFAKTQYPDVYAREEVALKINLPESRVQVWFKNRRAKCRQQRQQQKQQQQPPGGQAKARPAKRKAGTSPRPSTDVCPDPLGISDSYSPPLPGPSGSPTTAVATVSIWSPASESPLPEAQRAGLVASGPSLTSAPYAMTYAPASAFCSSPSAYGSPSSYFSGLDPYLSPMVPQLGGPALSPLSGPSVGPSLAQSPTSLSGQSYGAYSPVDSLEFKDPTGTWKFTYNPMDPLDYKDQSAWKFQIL
ETV1, sequence (P50549 whole entry): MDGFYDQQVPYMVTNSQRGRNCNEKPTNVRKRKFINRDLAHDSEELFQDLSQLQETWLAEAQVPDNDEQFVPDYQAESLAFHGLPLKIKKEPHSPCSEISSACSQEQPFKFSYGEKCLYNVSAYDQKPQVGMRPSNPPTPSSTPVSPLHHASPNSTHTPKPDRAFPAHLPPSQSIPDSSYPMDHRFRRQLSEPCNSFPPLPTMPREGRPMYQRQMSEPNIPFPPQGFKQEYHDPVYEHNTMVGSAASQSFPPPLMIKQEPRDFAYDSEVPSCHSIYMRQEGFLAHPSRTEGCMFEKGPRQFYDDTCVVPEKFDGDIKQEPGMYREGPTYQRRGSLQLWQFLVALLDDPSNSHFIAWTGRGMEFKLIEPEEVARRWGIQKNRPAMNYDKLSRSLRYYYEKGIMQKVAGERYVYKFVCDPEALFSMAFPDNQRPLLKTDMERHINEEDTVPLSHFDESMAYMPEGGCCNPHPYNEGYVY
ETV6, sequence (P41212 whole entry): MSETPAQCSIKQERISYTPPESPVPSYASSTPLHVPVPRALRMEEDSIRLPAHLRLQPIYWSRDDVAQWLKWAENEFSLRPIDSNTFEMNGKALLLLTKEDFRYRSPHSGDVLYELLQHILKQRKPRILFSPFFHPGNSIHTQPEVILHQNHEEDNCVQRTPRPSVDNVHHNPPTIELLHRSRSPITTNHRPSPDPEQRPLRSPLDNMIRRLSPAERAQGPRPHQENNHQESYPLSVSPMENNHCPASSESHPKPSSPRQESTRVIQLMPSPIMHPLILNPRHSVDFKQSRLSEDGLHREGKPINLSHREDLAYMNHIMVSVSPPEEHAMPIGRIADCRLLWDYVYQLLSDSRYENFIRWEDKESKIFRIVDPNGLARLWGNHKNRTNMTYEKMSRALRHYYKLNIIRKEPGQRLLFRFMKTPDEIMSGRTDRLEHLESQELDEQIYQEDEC

Consider TGCTCC, for which the binding signal with FEV was 1.38 fold enrichment (6-mer frequency, TF over GST control); with ETV5 it was 1.42 fold enrichment (6-mer frequency, TF over GST control); with HSF1, 1.27 fold enrichment (6-mer frequency, TF over GST control); in the assay with SPIC it was 1.45 fold enrichment (6-mer frequency, TF over GST control); with ELF4 it was 1.41 fold enrichment (6-mer frequency, TF over GST control); with ELK4, 1.41 fold enrichment (6-mer frequency, TF over GST control). Besides, the binding signal in the assay with ETV2 is 1.48 fold enrichment (6-mer frequency, TF over GST control); in the assay with ELF3, 1.47 fold enrichment (6-mer frequency, TF over GST control); with CRX, 1.12 fold enrichment (6-mer frequency, TF over GST control); with ETV1, 1.31 fold enrichment (6-mer frequency, TF over GST control); with ERF, 1.42 fold enrichment (6-mer frequency, TF over GST control); in the assay with ETV3L it was 1.45 fold enrichment (6-mer frequency, TF over GST control). Moreover, the binding signal in the assay with ETS2 was 1.45 fold enrichment (6-mer frequency, TF over GST control); with SPDEF, 1.74 fold enrichment (6-mer frequency, TF over GST control); with ETV7 it was 1.63 fold enrichment (6-mer frequency, TF over GST control); with ELF5, 1.37 fold enrichment (6-mer frequency, TF over GST control); with ETV3 it was 1.37 fold enrichment (6-mer frequency, TF over GST control); with ETV6, 1.34 fold enrichment (6-mer frequency, TF over GST control).
